Screen size: about 16,000 compounds; about 5,100 (32%) were called active. Not shown: some 25% with an inconclusive outcome. Calls come from the whole dose curve; as a rule, active = well fitted curve in the direction sought with a large enough effect; inconclusive = small, poorly fitted or top-dose-only effect, or effect the other way; inactive = no such curve, though single readings can be large or run the other way. The list shows a part of the results.

By AC50 is commonly meant the concentration at which the activity in the assay is half-maximal.
% is set by controls: 0 for no effect and ±100 for the full control effect.

For this assay, the target named is Cytochrome P450 3A4 (Homo sapiens) (UniProt P08684). The assay is described as follows: Cytochrome panel assay with activity outcomes. The note with it: recombinant CYP, pro-luciferin dealkylation, luminescence, p450-cyp3a4; series mostly up to 57.1 µM.
Chain of Cytochrome P450 3A4 (Homo sapiens) (P08684 whole entry, looked up): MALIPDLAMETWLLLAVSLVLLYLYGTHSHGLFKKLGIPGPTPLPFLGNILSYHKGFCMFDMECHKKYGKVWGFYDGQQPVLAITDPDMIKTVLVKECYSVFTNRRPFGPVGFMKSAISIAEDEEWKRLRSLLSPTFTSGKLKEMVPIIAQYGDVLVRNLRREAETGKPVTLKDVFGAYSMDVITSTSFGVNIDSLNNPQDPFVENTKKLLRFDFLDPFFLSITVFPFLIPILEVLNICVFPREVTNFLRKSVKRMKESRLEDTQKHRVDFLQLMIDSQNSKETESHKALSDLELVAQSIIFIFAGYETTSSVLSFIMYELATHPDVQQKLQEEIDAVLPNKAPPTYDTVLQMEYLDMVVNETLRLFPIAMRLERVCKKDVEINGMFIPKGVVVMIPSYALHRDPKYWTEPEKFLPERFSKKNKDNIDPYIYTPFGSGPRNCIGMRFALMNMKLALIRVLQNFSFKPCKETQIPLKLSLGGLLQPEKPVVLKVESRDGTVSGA
Consider `C[C@@]12CCC(=O)C=C1CC[C@@H]1[C@@H]2[C@H](O)C[C@]2(C)[C@@H]1CC[C@]2(O)C(=O)COC(=O)CCC(=O)O`, for which the AC50 entry was “inactive”. With `COc1ccccc1OCCCCCc1c(C)n[nH]c1C`, the AC50 result is “inactive”. With `CCOc1ccc(NC(=O)N(C2CCCCC2)C(C)c2ccncc2)cc1` (stereo unspecified), the concentration at half-maximal activity (AC50) was 15.8 µM (active). Take `O=C(O)c1cccnc1`: the activity, negative = inhibition was -2.06% [at 25.6 µM] (inactive).

As to `COc1ccc2c(c1OC)C(=O)OC2Nc1ncccc1C` (stereo unspecified), the activity, negative = inhibition is -2.44% [at 2.29 µM] (inactive). Regarding `CCN1CCN(c2nc(-c3ccccn3)nc3ccccc23)CC1`, the activity, negative = inhibition was 9.59% [at 2.29 µM] (inactive).

As to `O=[N+]([O-])c1ccc([C@@H](Nc2ccccc2)c2ccc3cccnc3c2O)cc1`, the activity, negative = inhibition was -23.7% [at 11.4 µM] (inactive). In the case of `COc1ccc(Oc2c(Cl)cnn(-c3ccccc3)c2=O)cc1`, the AC50 is 14.1 µM (active).

As for `Cc1cccc(OCC(=O)NNC(=O)CSc2ncc(C#N)c(N)n2)c1`, the AC50 is 14.1 µM (active). On the same count and under the same terms, under `O=c1c2cc(Br)ccc2[nH]c(=S)n1Cc1cccnc1` stands 0.398 µM (active); under `NC(=O)CC(c1ccccc1)c1ccco1` (stereo unspecified), “inactive”; under `COc1cc(C2C(=O)N(C3CCCC3)CC(=O)N2Cc2ccco2)ccc1OC(C)C` (stereo unspecified), 8.91 µM (active). For the molecule `CN(C)c1ncc2nc(-c3ccc(F)cc3)c(=O)n(C[C@H]3CCCO3)c2n1`, the AC50 entry was “inactive”.

Take `CS(=O)(=O)N1CCC[C@@]2(CCN(C(c3ccccc3)c3ccccc3)C2)C1`: the AC50 was 10 µM (active).

In the case of `Clc1cccc(Cl)c1NC1=NCCN1`, the AC50 entry was “inactive”. For `CCOC(=O)c1c(NC(=O)c2c(C)noc2C)sc2c1CCCCC2`, the AC50 entry was “inactive”. Turning to `CC1(C)CC(O)CC(C)(C)N1CC(O)COCCOc1ccc(Br)cc1` (stereo unspecified), the AC50 result is “inactive”. In the case of `Fc1cccc(Cl)c1CSc1ncn[nH]1`, the half-maximal activity concentration (AC50) is 4.47 µM (active). In the case of `Cc1ccc(NC2c3ncccc3C(=O)N2Cc2ccc(F)cc2)cc1` (stereo unspecified), the concentration at half-maximal activity (AC50) is 4.47 µM (active).

Take `CO/N=C\c1ccc(C(=O)N2[C@H](c3ccc(C)cc3)[C@@H](C)CC[C@H]2C(=O)OC)cc1`: the concentration at half-maximal activity (AC50) was 3.16 µM (active). As to `COc1ccccc1-c1nccc(NCc2ccccc2)n1`, the AC50 was 15.8 µM (active). Consider `CN[C@H](CC(=O)O)C(=O)O`, for which the AC50 result is “inactive”. As to `Cc1ccc2c(c1)/C(=N/OC(=O)c1ccc(F)cc1)CCS2`, the AC50 result was “inactive”.

With `CC(=O)c1c(O)cc(=O)n(-c2ccccc2)c1-c1cccc2ccccc12`, the AC50 result was “inactive”. Regarding `O=C1Nc2ccccc2C(O)(C(=O)NCc2ccc3c(c2)OCO3)N1c1ccc(Cl)c(Cl)c1` (stereo unspecified), the concentration at half-maximal activity (AC50) was 0.126 µM (active). On to `CC(=O)OC[C@@H]1O[C@H](CCO/N=C(\C)CCC(=O)OC[C@@H]2O[C@H](C#Cc3ccccc3)C=C[C@@H]2Oc2ccc(C)cc2)C=C[C@@H]1OC(C)=O`, for which the concentration at half-maximal activity (AC50) was 3.16 µM (active).

With `Cc1ccc(Cn2nnc3c(=O)[nH]c(C4CCCN(C(=O)Nc5ccc(F)cc5F)C4)nc32)cc1` (stereo unspecified), the concentration at half-maximal activity (AC50) is 7.08 µM (active).

In the case of `O=C(CSC1=NCCS1)N1CCN(c2ccc(Cl)cc2)CC1`, the AC50 was 15.8 µM (active). The same measure, in the same setting: in the case of `Cc1cccn2c(/C=N/OCc3ccc(F)cc3)c(-c3ccc(Cl)cc3)nc12` it was “inactive”.

On to `COc1ccc(-n2cccc2C=O)cc1OC`, for which the AC50 result was “inactive”. With `Cc1ccc(N2C(=O)CC(c3ccsc3)C3=C2CC(C)(C)CC3=O)cc1` (stereo unspecified), the AC50 is 2.24 µM (active). As to `COc1ccc(CNc2ccnc(-c3c(C)noc3C)n2)c(OC)c1`, the AC50 was 2.51 µM (active). Turning to `CCCCN(C)C(=O)c1coc(=O)c2ccccc12`, the AC50 entry is “inactive”. `C=CCn1c(=O)c2c(nc(-c3ccc(S(=O)(=O)O)cc3)n2C)n(C)c1=O`: the AC50 entry was “inactive”. On the same count and under the same terms, in the case of `Cc1cnc(CNc2ncncc2-c2ccoc2)cn1` it was 2 µM (active); in that of `CC(C)C(NS(=O)(=O)c1cccc2nsnc12)C(=O)N1CCc2ccccc2C1` (stereo unspecified), 7.08 µM (active). In the case of `COc1ccc(-n2c(CNC(=O)c3cc(OC)c(OC)c(OC)c3)n[nH]c2=S)cc1`, the AC50 is 7.94 µM (active). On to `Cc1cc(/C=C(/C#N)C(=O)Nc2ccccc2)c(C)n1-c1cccnc1`, for which the AC50 result was “inactive”.

As for `C[C@@H]1CCC[C@H](C)N1NC(=O)c1ccc(Cl)c(S(N)(=O)=O)c1`, the AC50 result is “inactive”. For `COc1ccc(CCNC(=O)CCN2C(=O)COc3ccc(C)cc32)cc1OC`, the AC50 is 2.24 µM (active). Turning to `COc1ccc(N(C(=O)Cn2nnc3ccccc32)C2(C(=O)NC3CCCC3)CCCCC2)cc1`, the concentration at half-maximal activity (AC50) was 2 µM (active). On to `COCC(=O)N1CCC2(CCN(Cc3ccccc3OC)CC2)CC1`, for which the AC50 entry is “inactive”. For `CCCC(=O)Nc1ccc2nc(SCC(=O)Nc3ccc(N4CCOCC4)c(Cl)c3)sc2c1`, the AC50 is 1.41 µM (active). Take `COc1ccc2nc(N)sc2c1`: the AC50 entry is “inactive”. With `CSc1cccc(NC(=O)c2ccc(Cl)nc2)c1`, the AC50 result was “inactive”. Same read-out and setting: in the case of `Cc1noc(C)c1-c1nc(Nc2ccccc2)c2ccccc2n1` it was 6.31 µM (active); in that of `C[C@@H](C(=O)Nc1ccc2ccccc2c1)[C@H]1C[C@]1(C)[C@H](NC(=O)OCc1ccccc1)c1ccccc1`, 2.51 µM (active); in that of `C=CCNc1nc(SCC=C)nc2ccsc12`, 12.6 µM (active).

In the case of `COc1cccc2c1C(=N)c1c(O)c3c(c(O)c1C2=O)C[C@](O)(C(C)=O)C[C@@H]3O[C@H]1C[C@H](N)[C@@H](O)[C@H](C)O1`, the activity, negative = inhibition is -16% [at 11.4 µM] (inactive).

As for `COC1(OC)N=C(NC(=O)Nc2ccccc2)C2(C#N)C(c3ccccc3)C12C#N` (stereo unspecified), the AC50 result is “inactive”.

For the molecule `CCC(=O)Nc1cccc(C(=O)/C=C/c2ccccc2)c1`, the activity, negative = inhibition is -23.2% [at 11.4 µM] (inactive).

As for `CN(CC(=O)Nc1cccc2c1CCCC2)S(=O)(=O)c1ccc(Br)cc1`, the AC50 is 8.91 µM (active). In the case of `CN(C)C(=O)c1ccc(-c2cncnc2NCCc2cnc[nH]2)cc1`, the half-maximal activity concentration (AC50) is 6.31 µM (active). On to `CC1=CC(C)(C)Nc2ccc(CSc3ccccc3)cc21`, for which the AC50 was 3.98 µM (active). Take `CCOc1cc(/C=N/NC(=O)CNc2cccc(C)c2)ccc1OC(=O)c1ccccc1`: the AC50 result is “inactive”.

As to `Cc1ccccc1-c1cncnc1N(C)Cc1ccco1`, the AC50 is 1.58 µM (active). Consider `CC(=O)NS(=O)(=O)c1ccc(NC(=S)NC(=O)C(C)(C)C)cc1`, for which the AC50 result was “inactive”.

For `O=CN[C@@H](Cc1cnc[nH]1)C(=O)O`, the activity, negative = inhibition is -4.87% [at 11.4 µM] (inactive).

Consider `O=C(NCc1cn(-c2ccccc2)nc1-c1ccccc1)c1cc([N+](=O)[O-])cc([N+](=O)[O-])c1`, for which the half-maximal activity concentration (AC50) was 2.51 µM (active). For the molecule `COc1ccccc1-c1ccc2ncnc(NCCN3CCOCC3)c2c1`, the AC50 was 7.94 µM (active). On the same count and under the same terms, under `c1ccc(-c2n[nH]c(-c3ccccc3)c2-c2nc3ccccc3[nH]2)cc1` stands 2.24 µM (active).

Turning to `COc1ccc2nc(C)cc(SCC(=O)Nc3c(C)cc(C)cc3C)c2c1`, the AC50 was 2.51 µM (active).

For `CC1=N[C@@](C)(COC(=O)[C@]2(C)N[C@](C)(CO)CO2)COC1=O`, the activity, negative = inhibition is -22.8% [at 11.4 µM] (inactive). In the case of `COC(Cc1nnc(SC)n1-c1ccc(Cl)cc1)OC`, the AC50 entry is “inactive”. For `CN(C)CCCc1c2ccccc2nc2ccc(Cl)cc12`, the activity, negative = inhibition is -1.41% [at 11.4 µM] (inactive). Turning to `O=C(CNC(=O)/C(=C\c1ccccc1)NC(=O)c1ccc(Br)cc1)OCc1ccccc1`, the AC50 is 0.2 µM (active). For the molecule `CN(C)CCNC(=O)C1CCCNC1=O` (stereo unspecified), the AC50 result was “inactive”.

For the molecule `CNc1nc(-c2ccc(N(C)C)cc2)nc2ccccc12`, the AC50 was 15.8 µM (active). As for `COc1ccc2[nH]cc(CCNc3ncnc4ccc(-c5ccccc5C#N)cc34)c2c1`, the concentration at half-maximal activity (AC50) is 2 µM (active). In the case of `COc1cccc(NC(=S)NN2CCN(C)CC2)c1`, the AC50 entry is “inactive”. On to `C/C(=N/NC(=O)Cc1cccn1C)c1ccccc1`, for which the AC50 entry was “inactive”. As for `S=c1c2[nH]cnc2ncn1CCSc1ncnc2nc[nH]c12`, the activity, negative = inhibition is -9.42% [at 11.4 µM] (inactive). With `CCOC(=O)CC1NC(=O)c2ccccc21` (stereo unspecified), the AC50 result was “inactive”. With `CN1CCN(c2ncnc3ccc(-c4ccccc4C#N)cc23)CC1`, the AC50 was 15.8 µM (active). On the same count and under the same terms, in the case of `COc1ccc(-n2c(=O)cnc3cnc(OC)nc32)cc1` it was “inactive”.

Regarding `COc1ccccc1C(=O)NC(=S)N1CCCc2ccccc21`, the AC50 result is “inactive”. For the molecule `Cc1cnc(CNc2ncncc2-c2cccc(NS(C)(=O)=O)c2)cn1`, the concentration at half-maximal activity (AC50) was 3.16 µM (active). As to `c1ccc2c(CC3=NCCN3)cccc2c1`, the AC50 entry is “inactive”.

With `CCN1CCc2c(sc(N)c2C(N)=O)C1`, the AC50 entry was “inactive”. `COc1ccc(/C=C(/C#N)C(=O)Nc2cc(C)ccc2C)cc1C(=O)O`: the AC50 entry is “inactive”.

Turning to `CCCCn1c(SC(C)C(N)=O)nc2cc(C(=O)OC)ccc2c1=O` (stereo unspecified), the AC50 result is “inactive”. Consider `Nc1ncnc2c1ncn2[C@H]1O[C@@H](C(=O)OCCO)[C@@H](O)[C@H]1O`, for which the activity, negative = inhibition was -12.9% [at 11.4 µM] (inactive). As for `O=C(c1cccc(F)c1)N1CCC2(CC1)CN(Cc1ccccc1)C2`, the AC50 result was “inactive”. Turning to `COc1ccc(CCNC(=O)C2CCN(S(=O)(=O)N3CC(C)CC(C)C3)CC2)cc1OC` (stereo unspecified), the half-maximal activity concentration (AC50) was 7.08 µM (active). Still for that read-out and setting: in the case of `c1ccc([C@@H]2CN3CCSC3=N2)cc1` it was “inactive”; in that of `COC(=O)c1sccc1NC(=O)c1cc(-c2ccc(C)cc2)nc2ccccc12`, “inactive”. For the molecule `COC(=O)[C@@H]1O[C@@H](SCCN)[C@@H](O)[C@H](O)[C@H]1O`, the activity, negative = inhibition is -3.54% [at 11.4 µM] (inactive). For `COc1ccc(CNc2cc(-c3ccccc3OC)ncn2)c(OC)c1`, the AC50 is 6.31 µM (active).

As to `O=C(OCCNC(=O)c1ccc2ccccc2n1)c1ccc(F)cc1`, the AC50 is 14.1 µM (active). The same measure, in the same setting: in the case of `CCO/C(C)=N/n1c2nc3ccccc3nc2c2c(=O)n(CC(C)C)c(C)nc21` it was 28.2 µM (active). `Cc1nc2cncnc2n(C2CC2)c1=O`: the concentration at half-maximal activity (AC50) is 15.8 µM (active). The same measure, in the same setting: under `O=C(O)[C@@H]1C[C@@H](C(=O)O)N1` stands “inactive”; under `NCCCCCC(=O)O`, “inactive”; under `CC(=O)Nc1nnc(S(N)(=O)=O)s1`, “inactive”. As to `CCOC(=O)Oc1c(OC)cc(C(=O)O[C@H]2C[C@H]3CN4CCc5c([nH]c6cc(OC)ccc56)[C@@H]4C[C@H]3[C@@H](C(=O)OC)[C@@H]2OC)cc1OC`, the AC50 result was “inactive”. Regarding `C/C(=C\C(=O)c1ccc(Br)cc1)NCc1ccc2c(c1)OCO2`, the concentration at half-maximal activity (AC50) is 2.51 µM (active).
